# Unmarked numbers belong to inactive results. No rule for the calls is given here.
# Target: Pantothenate synthetase (Mycobacterium tuberculosis (strain ATCC 25618 / H37Rv)) (UniProt P9WIL5)
# Test: Coupled enzyme confirmation of inhibitors against recombinant Mtb PanC (AID 375);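 also: 0% = full reaction with vehicle and 100% = no enzyme background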
# Details: coupled enzyme assay; at 10 µM, stronger effect = higher value
# Chain of Pantothenate synthetase (Mycobacterium tuberculosis (strain ATCC 25618 / H37Rv)) (P9WIL5 whole entry, looked up): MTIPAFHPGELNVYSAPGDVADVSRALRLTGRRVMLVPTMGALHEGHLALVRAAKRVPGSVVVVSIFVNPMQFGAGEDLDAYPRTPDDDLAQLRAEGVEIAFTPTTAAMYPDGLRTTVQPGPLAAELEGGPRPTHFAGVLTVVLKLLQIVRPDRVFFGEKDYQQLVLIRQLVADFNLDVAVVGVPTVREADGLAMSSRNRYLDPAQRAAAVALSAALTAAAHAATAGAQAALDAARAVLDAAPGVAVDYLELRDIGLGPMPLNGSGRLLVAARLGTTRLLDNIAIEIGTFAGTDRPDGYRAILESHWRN
row,SMILES,inhibition
1,O=C(Nc1ccccc1C(=O)N1CCCCCC1)c1cccc(S(=O)(=O)N2CCOCC2)c1,5%
2,C=CCn1c(=S)[nH]c2nc3c(cc2c1=O)COC(C)(C)C3,16%
3,Cc1nn(C)cc1NC(=O)CCSc1nc(-c2ccco2)cc(C(F)(F)F)n1,0%
4,COc1ccc(OCCOC(=O)c2cccc(-n3cnnn3)c2)cc1,0%
5,Nc1nnnn1/N=C/c1ccccn1,0%
6,Cc1ccc(Cn2c(NCCc3ccccc3)nc3c2c(=O)n(C)c(=O)n3C)cc1,4%
7,C=CCn1c(SCC(=O)c2ccccc2)nnc1-c1ccc2c(c1)OCO2,0%
8,COCCNC(=O)C(c1cccc(OC)c1)N(Cc1cccs1)C(=O)Cn1nnc2ccccc21 (configuration not stated),0%
9,C1=C(CCNc2ncnc3c2cnn3-c2ccccc2)CCCC1,6%
10,COC(=O)CCC(=O)CN,0%
11,CC1NC2(C(=O)N(Cc3ccccc3)c3ccccc32)C2C(=O)N(c3ccccc3)C(=O)C12 (configuration not stated),0%
12,COC1CCCCC1Nc1cccc(SC)c1 (configuration not stated),0%
13,COc1ccc(/C(O)=C2/C(=O)C(=O)N(CCCN(C)C)C2c2ccc(Cl)cc2)cc1OC (configuration not stated),3%
14,COc1cccc(C2C3=C(N=C4SCC(=O)N42)c2ccccc2CC3)c1OC (configuration not stated),4%
15,Cc1cc(N2C(=O)C(=O)/C(=C(/O)c3ccc(F)cc3)C2c2ccc(F)cc2)no1 (configuration not stated),0%
16,CC(=O)Nc1c(C(=O)O)[nH]c2ccccc12,0%
17,O=C(CC1CCS(=O)(=O)C1)Nc1ccc[nH]c1=O (configuration not stated),2%
